# According to ChEMBL document CHEMBL1157539, “Thousands of chemical starting points for antimalarial lead identification” (Nature, 2010):
# Tested on: HepG2
# Experiment: GSK_TCMDC: Percent inhibition of human HepG2 cell line. Test compounds present at 10uM.
# Assay type: functional
row,SMILES,Inhibition [%]
1,COc1cc2ncnc(Nc3ccc(OCc4ccccc4)c(I)c3)c2cc1OC.Cl,11
2,Cc1ccc(O)cc1Nc1ccnc2cc(-c3csc(CN(C)CCN(C)C)n3)ccc12,3
3,O=[N+]([O-])c1cccc(-c2ccc(C=NNc3cc(N4CCCC4)nc(N4CCCC4)n3)o2)c1,0
4,CCCCCCc1cc2cc(-c3nc(-c4ccc(OC)cc4)cs3)c(=O)oc2cc1O,45
5,Cc1c(Cc2ccccc2Br)cnc2nc(N)nc(N)c12.Cl,67
6,Br.CC(C)(C)c1ccc(OCCCON2C(=N)N=C(N)NC2(C)C)c(C(C)(C)C)c1,64
7,OC[C@H]1CCCN1CC#Cc1cc2c(Nc3ccc(OCc4cccc(F)c4)c(Cl)c3)ncnc2s1,13
8,CCN(CC)CCN(Cc1ccc(-c2ccc(C(F)(F)F)cc2)cc1)C(=O)Cn1c(CCc2ccc(F)c(F)c2F)nc(=O)c2ccc(F)cc21.O=C(O)C(O)C(O)C(=O)O,19
9,Cc1noc(C)c1C(=O)N1CCc2cc3nccc(N4CCN5CCC[C@H]5C4)c3cc21,7
10,Cc1cccc2nc(-c3cccc(-c4cccc(NC(=O)c5cncn5C)c4)c3)[nH]c12,0
11,O=C(/C=C/c1ccc(Cl)c(Cl)c1)NCCCCCN1CCC(NC(=S)Nc2ccc(Cl)cc2)CC1,62
12,CC(=O)Nc1ccc(Cl)c(Cl)c1,5
13,COc1cc2nc(NCCc3ccccc3)nc(NCc3cnn(C)c3C)c2cc1OC,13
14,Cl.O=C(/C=C/c1cccc(Cl)c1)Nc1ccc2nc(CN3CCCC3)ccc2c1,47
15,CCN1CCN(C(=O)NC(C(=O)N(C)Cc2ccc(-c3ccc(C(F)(F)F)cc3)cc2)c2cccs2)C(=O)C1=O (stereo not given),0
16,COc1ccc(CN2CCC(Oc3cccc(NC(=O)c4ccc(C(F)(F)F)cc4)c3)CC2)cc1.O=C(O)C(F)(F)F,35
17,CCCCCC(C)C(C)c1cc(O)c2c(c1)OC(C)(C)CC2(O)c1ccccn1 (stereo not given),0
18,O=C(Nc1ccncc1)c1cc(C(=O)Nc2ccncc2)cc([N+](=O)[O-])c1,1
19,Oc1cc(Nc2ccnc3cc(-c4ccc(CN5CCCCC5)o4)c(Cl)cc23)c(Cl)cc1F,0
20,CC(=O)Nc1ccc(CN(Cc2ccc(F)cc2)Cc2ccc3c(c2)OCO3)cc1,3

row,SMILES,Inhibition [%]
1,CC(C)C(=O)NC(c1ccc(Cl)cc1)c1ccc2cccnc2c1O (stereo not given),53
2,CS(=O)(=O)Cc1cccc(Nc2ncc(Cl)c(Nc3cccnc3C(N)=O)n2)c1.Cl,56
3,CCN(CCCN1CCCCC1)c1cc(C)nc(Nc2cccc(OC(F)(F)F)c2)n1.O=C(O)C(F)(F)F,32
4,O=C(Nc1cccc(-c2csc(-c3nc4ccccc4[nH]3)c2)c1)c1ccoc1,36
5,O=C(Nc1ccccc1)Nc1cccc(-c2nn3c(OCCN4CCCC4)cccc3c2-c2ccncc2)c1,30
6,CN(CCCCCN1CCC(NC(=O)Nc2ccc(Oc3ccccc3)cc2)C1)C(=O)/C=C/c1ccc(Cl)c(Cl)c1 (stereo not given),50
7,Cc1cc(N2CCOCC2)nc2ccc(NC(=O)c3ccc(Cl)c([N+](=O)[O-])c3)cc12,12
8,CN1CCN(c2cc(-c3ccncc3)nc(-c3cccnc3)n2)CC1,13
9,O=S(=O)(c1c(Cl)cccc1Cl)N1CCCCC(c2ccc(C(F)(F)F)cc2)=N1,11
10,Cl.N=C(N)Nc1nccc(NCc2ccccc2)n1,95
11,COc1c(OC)c(OC)c2ccccc2c1CCNCCCCNCCc1c(OC)c(OC)c(OC)c2ccccc12.CS(=O)(=O)O,100
12,O=C(NC1CCN(CCCOc2ccnc3cc(Cl)ccc23)C1)c1ccc(Br)cc1 (stereo not given),21
13,Cc1ccccc1C1CCN(C2CCC(NC(=O)/C=C/c3cc(F)cc(F)c3)CC2)CC1 (stereo not given),53
14,CCc1nc(N)nc(N)c1-c1ccc(F)cc1,52
15,CCN1CCC(N(Cc2ccc(-c3ccc(C(F)(F)F)cc3)cc2)C(=O)Cn2c(SCc3ccc(F)cc3)nc(=O)c3c2CCC3)CC1.O=C(O)C(O)C(O)C(=O)O,46
16,CS(=O)(=O)CCNCc1cccc(-c2cc3c(Nc4ccc(OCc5cccc(F)c5)c(Cl)c4)ncnc3s2)c1.O=C(O)C(F)(F)F,5
17,O=C(Nc1ccc(-c2cncc(NCCCN3CCCC3)c2)cc1)c1ccccc1,0
18,O=C(Nc1cccc(-c2cccc(-c3nc4ccccc4[nH]3)c2)c1)Nc1ccc(Cl)c(Cl)c1,78
19,Cc1cc(Nc2cccc(C(F)(F)F)c2)nc2ccc(NC(=O)c3ccc(=O)[nH]c3)cc12,21
20,CC(C)c1ccc(NC(=O)N[C@H]2CCN(CCCCCNC(=O)/C=C/c3ccc(Cl)c(Cl)c3)C2)cc1,56
